PubChem BioAssay (NCATS)
Several values for one entry are separate records, joined by “and”; a condition that tells them apart may be missing. Equal entries are not always repeated. Values without a mark were called inactive. Inconclusive results are not listed. Entries that show only a call come without a potency. Activity calls are given as the source filed them. Unless noted, the call rests on the fitted dose curve; in most records, active means well fitted curve in the direction sought with a large enough effect; inconclusive means small, poorly fitted or top-dose-only effect, or another doubt; inactive means no such curve, though single readings can be large; an effect the other way counts as inactive or inconclusive. Where a SMILES comes first, the peptide text is derived from it. Bridges are numbered along the chain shown (N, C = ends). [ ]: non-standard residue; d: D form. Orn = NCCC[C@H](N)C(=O)O; Mpa = O=C(O)CCS

Legend:
[1] = target: Luciferin 4-monooxygenase (Photinus pyralis) (UniProt P08659); experiment: Biochemical firefly luciferase enzyme assay for NPC (AID 624030); further: nearly all actives have a fitted effect of over 70% in size; further: potency means the concentration at half of the fitted maximal effect
How it was run: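 Purified P. pyralis luciferase at 10 nM in 50 mM Tris Acetate (final), luminescence read within 5 minutes of enzyme addition to compounds. Activity normalised to PTC124 versus DMSO; concentration-response curves classed by r2, magnitude and activity.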

[2] = target: Voltage-gated inwardly rectifying potassium channel KCNH2 (Homo sapiens) (UniProt Q12809); experiment: qHTS Assay for Small Molecule Inhibitors of the Human hERG Channel Activity (AID 588834);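 further: top concentration of the series differs between compounds; lower thallium flux fluorescence means stronger hERG block; nearly all actives have a fitted effect of over 50% in size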
How it was run: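 hERG-BacMam U2OS, 2000 cells/well; 0.7X FluxOR loading 1 hr RT dark; cpd ~10 min 37 °C; stim buffer; FDSS fluorescence 2 min @ 1 s; AC50 Hill fit.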

[3] = qHTS assay for small molecule activators of the p53 signaling pathway (AID 651743; active means well fitted activation curve with a large enough effect in the signal ratio, not every such curve was filed as active; the % refers to the signal ratio; further: series mostly up to about 92 µM); details: HCT-116 p53RE-bla, beta-lactamase FRET ratio, 16 h; stronger effect = higher value
How it was run: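 HCT-116 p53RE-bla, 4,000 cells/well; 5 h settle; cpd/DMSO 16 h, 37 C; LiveBLAzer B/G 2 h RT; fluorescence intensity.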

[4] = qHTS assay for small molecule activators of the nuclear factor-kappa B (NF-kB) signaling pathway (AID 651749; active means well fitted activation curve with a large enough effect in the signal ratio; the % refers to the signal ratio; further: series mostly up to about 77 µM); details: NF-kB-bla ME-180 cells, beta-lactamase FRET ratio, 16 h; stronger effect = higher value
How it was run: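 Incubation lasted 16 hr at 37C in 5% CO2 after 23 nL compound addition to ME-180 NF-kB-bla cells. Activation appears as beta-lactamase-mediated FRET loss.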

[5] = qHTS assay for small molecule disruptors of the mitochondrial membrane potential - 1 hr assay (AID 651754; calls by dose curve; further: nearly all actives have a fitted effect of over 35% in size)
How it was run: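 Steps: seed HepG2 cells and let attach overnight; pin-transfer compound or vehicle; incubate 1 hr at 37C; add Mito-MPS dye for 30 min; read two-channel fluorescence for monomer and aggregate forms.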

[6] = qHTS assay for small molecule disruptors of the mitochondrial membrane potential - 5 hr assay (AID 651755; calls by dose curve; further: nearly all actives have a fitted effect of over 40% in size)
How it was run: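 HepG2 cells (2,000/well), attached overnight, exposed to compound 5 hr at 37C, then Mito-MPS dye 30 min. Fluorescence read for monomers (490/535 nm) and aggregates (540/590 nm).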

[7] = target: Tumor necrosis factor (Homo sapiens) (UniProt P01375); experiment: qHTS assay to identify small molecules that stimulate Tumor Necrosis Factor-alpha (TNF-alpha) secretion (AID 651757; active means well fitted curve in the direction sought with a large enough effect in the signal ratio; the % refers to the signal ratio)
How it was run: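 Secreted TNF-alpha from compound-treated THP-1 cells (17 hrs, 37 C) was quantified with a homogeneous time-resolved fluorescence antibody assay.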

[8] = qHTS assay to identify small molecules that stimulate interleukin-8 (IL-8) secretion (AID 651758; active means well fitted activation curve with a large enough effect in the signal ratio; the % refers to the signal ratio)
How it was run: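 THP-1 cells (2000/well) exposed to compound 16 h at 37 C; secreted IL-8 then detected by HTRF with cryptate- and XL665-labelled anti-IL-8 antibody pair after 1-3 h at room temperature.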

[9] = qHTS assay for environmental chemicals that activate the Aryl hydrocarbon Receptor (AhR) signaling pathway (AID 651777); details: 1A2-DRE human hepatoma cells, luciferase, 24 h; stronger effect = higher value; further: nearly all actives have a fitted effect of over 15% in size
How it was run: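 1A2-DRE human hepatoma reporter line; 1,200 cells/well; cmpd or DMSO 24 h, 37 C/5% CO2; One-Glo 30 min RT; luciferase lum.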

[10] = target: Peroxisome proliferator-activated receptor alpha (Homo sapiens) (UniProt Q07869); experiment: qHTS assay for small molecule agonists of the peroxisome proliferator-activated receptor alpha (PPARalpha) signaling pathway (AID 651778); details: PathHunter PPARalpha complementation, chemiluminescence, 6 h; max response: stronger effect = higher value
How it was run: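 Enzyme-fragment complementation assay in which ligand-bound PPARalpha translocates and forms an active enzyme that generates chemiluminescence. Cells were plated overnight, exposed to compound for 6 hr at 37 C, and then given detection reagent for 60 min at room temperature.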

[11] = S16 Schwann cell viability assay (CellTiter-Glo assay) (AID 624031);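 further: cellular ATP luminescence as a viability measure; series mostly up to about 58 µM; nearly all actives have a fitted effect of over 70% in size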
How it was run: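 Luminescent ATP read-out (CellTiter-Glo) after 24 h compound exposure of native S16 rat Schwann cells at 37 °C. Signals were normalized between cell-free wells and DMSO-treated cells, set as 0% activity.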

[12] = S16 Schwann cell PMP22 intronic element firefly luciferase assay (AID 624032); further: series mostly up to about 58 µM; nearly all actives have a fitted effect of over 30% in size
How it was run: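 Rat S16 Schwann cells stably carrying firefly luciferase driven by a PMP22 intronic element, in 10% FBS, treated 24 h at 37 C. ONE-Glo luminescence normalized to PTC124 control and DMSO (0%); curves classed by r2, magnitude and activity.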

[13] = S16 Schwann cell PMP22 intronic element beta-lactamase assay (AID 624044; calls by dose curve; further: nearly all actives have a fitted effect of over 15% in size)
How it was run: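 Rat S16 Schwann cells with beta-Lac driven by a PMP22 intronic element, compound-treated 24 h at 37 °C. LiveBLAzer FRET B/G read: 460 nm normalized to potassium clavulanate vs DMSO; 535 nm FRET as viability; concentration-effect curves classified.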

[14] = target: Thyroid hormone receptor beta (Homo sapiens) (UniProt P10828); experiment: qHTS assay for small molecule antagonists of thyroid hormone receptor beta signaling (AID 588547; active means well fitted inhibition curve with a large enough effect in the signal ratio, with a control signal flat, not every such curve was filed as active; the % refers to the signal ratio; further: potency means the concentration at half of the fitted maximal effect;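 on activity change % (negative = inhibition): cells stimulated with 0.4 nM T3 agonist during compound exposure; series mostly up to about 77 µM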); details: TR-UAS-bla HEK293, beta-lactamase ratio, antagonist mode, 18 h
How it was run: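 TR-UAS-bla GripTite HEK293 cells in 2% charcoal/dextran FBS medium; compounds 0.59 nM to 92 uM with T3 at 0.4nM final, 18 h at 37 C. Beta-lactamase read by CCF4 fluorescence (460/530 nm); Hill fits gave IC50 and efficacy.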

[15] = qHTS assay for small molecule agonists of the antioxidant response element (ARE) signaling pathway (AID 651741; active means well fitted activation curve with a large enough effect in the signal ratio; the % refers to the signal ratio)
How it was run: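 HepG2 ARE-bla cells plated at 2,000 cells/well and incubated 5 h at 37 C/5% CO2 received 23 nL compound in DMSO. After 16 h at 37 C, LiveBLAzer B/G FRET substrate was applied for 2 h at room temperature and fluorescence read.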

[16] = target: Glutaminase kidney isoform, mitochondrial (Homo sapiens) (UniProt O94925); experiment: qHTS for Inhibitors of Glutaminase (GLS): LOPAC Validation (AID 624146);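 further: glutamate product detected by oxidase and peroxidase coupled Amplex red fluorescence gain; series mostly up to about 46 µM; nearly all actives have a fitted effect of over 60% in size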
How it was run: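 Assay buffer: 45 mM KH2PO4 pH 8.2, 0.02% Tween-20. hKGA acts on L-glutamine (1 mM solution added); product glutamate is reported by an oxidase/peroxidase Amplex Red coupling, with fluorescence taken at baseline and 30 min.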

[17] = target: Glucagon-like peptide 1 receptor (Homo sapiens) (UniProt P43220); experiment: qHTS of GLP-1 Receptor Agonists: LOPAC Validation (AID 624148);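 further: higher luminescence signal means agonism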
How it was run: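 HEK293 cells stably co-expressing GLP-1R and a cAMP-responsive luciferase reporter, plated 12 hours before compound, then incubated 4-6 hr at 37 deg C. Luminescence read 12 min after detection reagent.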

[18] = qHTS of Nrf2 Activators: LOPAC Validation (AID 624149)
How it was run: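 ARE reporter activation measured in AREc32 firefly luciferase cells after 24 hr compound exposure; Steady-Glo luminescence.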

[19] = HTS Assay for Allosteric Antagonists of the Human D2 Dopamine Receptor: Hit Validation in HTRF (AID 624455);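 further: stable D1 dopamine receptor cell line scored for blocking the D1 response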
How it was run: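 Signal from an HTRF read-out in D1-expressing stable cells gave hit activity as inhibition of the D1 response.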

Sequence of Tumor necrosis factor (Homo sapiens) (P01375 whole entry, looked up): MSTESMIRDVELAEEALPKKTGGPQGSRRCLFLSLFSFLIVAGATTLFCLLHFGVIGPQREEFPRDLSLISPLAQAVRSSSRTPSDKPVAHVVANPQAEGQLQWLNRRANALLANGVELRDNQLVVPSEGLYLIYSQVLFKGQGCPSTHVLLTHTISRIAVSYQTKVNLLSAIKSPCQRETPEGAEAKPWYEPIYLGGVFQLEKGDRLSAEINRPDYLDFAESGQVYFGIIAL
Sequence of Thyroid hormone receptor beta (Homo sapiens) (P10828 whole entry, looked up): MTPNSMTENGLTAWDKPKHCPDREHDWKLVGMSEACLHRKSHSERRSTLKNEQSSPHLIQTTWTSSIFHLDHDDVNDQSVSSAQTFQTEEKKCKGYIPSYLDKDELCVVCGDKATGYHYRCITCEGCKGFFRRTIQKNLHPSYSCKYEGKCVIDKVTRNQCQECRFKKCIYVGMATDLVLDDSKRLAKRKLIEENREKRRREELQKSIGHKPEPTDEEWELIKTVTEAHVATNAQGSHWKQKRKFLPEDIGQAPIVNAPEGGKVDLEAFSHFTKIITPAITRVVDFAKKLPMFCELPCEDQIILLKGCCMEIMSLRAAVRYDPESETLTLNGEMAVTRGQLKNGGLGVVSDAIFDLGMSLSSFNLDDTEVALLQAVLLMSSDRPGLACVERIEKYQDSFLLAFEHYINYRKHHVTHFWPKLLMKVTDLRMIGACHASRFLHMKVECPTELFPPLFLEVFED
Sequence of Peroxisome proliferator-activated receptor alpha (Homo sapiens) (Q07869 whole entry, looked up, the tested form may be a part): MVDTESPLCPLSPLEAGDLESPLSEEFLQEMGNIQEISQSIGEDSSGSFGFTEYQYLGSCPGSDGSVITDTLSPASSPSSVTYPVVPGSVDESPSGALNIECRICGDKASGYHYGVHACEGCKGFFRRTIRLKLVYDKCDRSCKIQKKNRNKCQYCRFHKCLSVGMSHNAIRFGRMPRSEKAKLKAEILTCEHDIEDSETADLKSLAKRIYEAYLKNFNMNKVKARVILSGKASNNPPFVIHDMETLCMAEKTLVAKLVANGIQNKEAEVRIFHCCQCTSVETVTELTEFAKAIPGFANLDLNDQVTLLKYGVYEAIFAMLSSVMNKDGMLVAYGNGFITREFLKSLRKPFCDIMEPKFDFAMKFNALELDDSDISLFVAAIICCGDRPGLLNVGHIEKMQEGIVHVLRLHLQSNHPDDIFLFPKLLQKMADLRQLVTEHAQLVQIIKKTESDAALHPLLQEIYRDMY
Sequence of Voltage-gated inwardly rectifying potassium channel KCNH2 (Homo sapiens) (Q12809 whole entry, looked up): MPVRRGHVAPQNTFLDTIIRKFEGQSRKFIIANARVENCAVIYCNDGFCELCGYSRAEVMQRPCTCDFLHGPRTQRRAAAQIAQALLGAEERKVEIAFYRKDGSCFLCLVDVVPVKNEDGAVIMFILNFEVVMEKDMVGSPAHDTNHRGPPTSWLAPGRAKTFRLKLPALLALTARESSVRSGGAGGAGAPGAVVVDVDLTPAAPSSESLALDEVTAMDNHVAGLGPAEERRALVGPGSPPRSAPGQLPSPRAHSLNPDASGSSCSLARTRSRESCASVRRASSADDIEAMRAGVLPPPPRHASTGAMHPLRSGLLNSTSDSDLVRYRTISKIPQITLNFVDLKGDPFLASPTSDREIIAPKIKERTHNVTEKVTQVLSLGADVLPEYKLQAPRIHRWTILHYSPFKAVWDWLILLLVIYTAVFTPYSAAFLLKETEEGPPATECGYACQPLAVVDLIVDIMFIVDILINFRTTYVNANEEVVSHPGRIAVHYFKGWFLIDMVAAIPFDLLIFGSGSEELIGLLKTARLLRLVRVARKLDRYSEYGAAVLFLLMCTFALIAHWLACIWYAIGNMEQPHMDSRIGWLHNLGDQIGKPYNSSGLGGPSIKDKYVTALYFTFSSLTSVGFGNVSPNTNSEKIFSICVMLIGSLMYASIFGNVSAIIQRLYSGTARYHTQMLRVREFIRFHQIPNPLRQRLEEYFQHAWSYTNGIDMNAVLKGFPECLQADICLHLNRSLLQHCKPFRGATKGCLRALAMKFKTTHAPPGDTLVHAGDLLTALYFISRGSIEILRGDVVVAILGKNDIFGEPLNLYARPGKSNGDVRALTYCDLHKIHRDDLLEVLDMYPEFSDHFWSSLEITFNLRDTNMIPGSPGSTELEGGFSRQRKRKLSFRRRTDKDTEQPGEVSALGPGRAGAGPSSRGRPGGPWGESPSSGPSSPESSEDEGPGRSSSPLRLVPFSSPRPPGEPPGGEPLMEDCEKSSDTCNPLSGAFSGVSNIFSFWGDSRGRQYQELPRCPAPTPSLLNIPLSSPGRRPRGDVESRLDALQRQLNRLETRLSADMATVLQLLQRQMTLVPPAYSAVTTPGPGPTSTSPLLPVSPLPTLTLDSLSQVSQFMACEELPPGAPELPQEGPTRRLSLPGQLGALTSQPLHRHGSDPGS
Sequence of Luciferin 4-monooxygenase (Photinus pyralis) (P08659 whole entry, looked up): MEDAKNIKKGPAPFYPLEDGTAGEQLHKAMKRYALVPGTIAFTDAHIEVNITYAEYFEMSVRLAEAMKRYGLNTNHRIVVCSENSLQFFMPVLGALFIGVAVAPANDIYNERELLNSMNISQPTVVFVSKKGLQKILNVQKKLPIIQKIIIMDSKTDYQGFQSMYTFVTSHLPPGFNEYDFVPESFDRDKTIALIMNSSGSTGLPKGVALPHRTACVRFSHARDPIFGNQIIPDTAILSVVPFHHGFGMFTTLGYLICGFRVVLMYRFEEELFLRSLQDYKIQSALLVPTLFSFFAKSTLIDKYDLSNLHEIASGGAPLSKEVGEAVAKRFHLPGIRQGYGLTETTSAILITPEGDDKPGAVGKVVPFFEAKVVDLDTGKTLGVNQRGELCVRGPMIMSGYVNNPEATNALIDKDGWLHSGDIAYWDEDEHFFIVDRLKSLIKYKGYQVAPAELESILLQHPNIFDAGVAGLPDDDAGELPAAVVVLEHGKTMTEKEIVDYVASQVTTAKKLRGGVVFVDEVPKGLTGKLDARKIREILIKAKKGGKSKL
Sequence of Glucagon-like peptide 1 receptor (Homo sapiens) (P43220 whole entry, looked up): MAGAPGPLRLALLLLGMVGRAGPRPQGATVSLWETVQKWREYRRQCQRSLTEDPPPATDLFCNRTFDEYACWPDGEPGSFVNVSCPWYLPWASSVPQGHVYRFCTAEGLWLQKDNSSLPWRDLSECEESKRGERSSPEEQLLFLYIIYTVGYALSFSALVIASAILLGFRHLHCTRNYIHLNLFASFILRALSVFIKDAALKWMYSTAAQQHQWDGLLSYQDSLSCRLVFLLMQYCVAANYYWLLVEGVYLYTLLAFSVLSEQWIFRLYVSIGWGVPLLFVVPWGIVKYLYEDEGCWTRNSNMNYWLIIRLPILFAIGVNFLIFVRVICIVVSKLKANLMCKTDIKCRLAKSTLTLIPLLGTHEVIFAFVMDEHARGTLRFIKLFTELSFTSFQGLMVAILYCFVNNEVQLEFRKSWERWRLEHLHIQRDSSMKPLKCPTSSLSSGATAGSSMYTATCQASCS
Sequence of Glutaminase kidney isoform, mitochondrial (Homo sapiens) (O94925 whole entry, looked up, canonical isoform): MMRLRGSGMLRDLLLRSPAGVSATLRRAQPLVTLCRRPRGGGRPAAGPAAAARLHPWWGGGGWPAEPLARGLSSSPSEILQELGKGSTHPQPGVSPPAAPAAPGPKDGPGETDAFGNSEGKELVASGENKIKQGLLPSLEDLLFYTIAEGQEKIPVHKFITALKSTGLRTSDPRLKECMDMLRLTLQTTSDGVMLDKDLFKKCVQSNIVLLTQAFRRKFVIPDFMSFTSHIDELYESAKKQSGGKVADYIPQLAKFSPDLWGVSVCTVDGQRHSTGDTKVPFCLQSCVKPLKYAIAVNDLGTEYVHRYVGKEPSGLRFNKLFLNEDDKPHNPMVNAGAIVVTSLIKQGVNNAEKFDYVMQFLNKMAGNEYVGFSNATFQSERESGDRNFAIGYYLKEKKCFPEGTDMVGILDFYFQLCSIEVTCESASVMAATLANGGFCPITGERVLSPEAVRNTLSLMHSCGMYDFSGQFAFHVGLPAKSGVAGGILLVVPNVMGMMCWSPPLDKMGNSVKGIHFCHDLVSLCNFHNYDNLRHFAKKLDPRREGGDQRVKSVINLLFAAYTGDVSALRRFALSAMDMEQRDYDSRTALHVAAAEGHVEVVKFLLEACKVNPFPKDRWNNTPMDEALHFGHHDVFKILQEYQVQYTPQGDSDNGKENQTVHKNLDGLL

For `O=C1C(c2[nH]c3ccc(S(=O)(=O)O)cc3c2O)=Nc2ccc(S(=O)(=O)O)cc21`, the Potency [1] was “inactive”.

For `COc1ccc(C2NC(=S)N3C(c4ccc(OC)c(OC)c4)NC(=S)N23)cc1OC` (stereo unspecified), the Potency [1] was “inactive”.

For `O=C(O)CC(O)(CC(=O)O)C(=O)O`, the outcome [2] was “inactive”, the Potency [1] was “inactive” and the activation [3] was -3% and -0.0659% and -0.0181%. For the same compound, the activation [4] was -0.675% and 0.892% and -1.06%, the outcome [5] was “inactive” and the outcome [6] was “inactive”. The outcome [7] was “inactive”, the outcome [8] was “inactive” and the activation [9] was 0.406% and -1.76% and 1.69%. The max response [10] was -3.03% and 0.0721% and -1.17%.

For `CCCOc1ccc2nc(NC(=O)OC)sc2c1`, the outcome [2] was “inactive”, the Potency [1] was 1.14 µM (active) and the Potency [11] was “inactive”. The Potency [12] was “inactive” and the outcome [13] was “inactive”.

With `OCC(O)COc1ccc(Cl)cc1` (stereo unspecified) the Potency [1] was “inactive”.

For `COC(C)=O`, the activity change % (negative = inhibition) [14] was -1.11%, the outcome [2] was “inactive” and the Potency [1] was “inactive”. The Potency [15] was “inactive”, the outcome [7] was “inactive” and the outcome [8] was “inactive”. For the same compound, the activation [9] was 0.269% and the max response [10] was 6.49%.

In the case of `CN(C)Cc1ccccc1`, the activity change % (negative = inhibition) [14] was -0.727%, the outcome [2] was “inactive” and the Potency [1] was “inactive”. For the same compound, the Potency [15] was “inactive”, the activation [3] was -3.48% and the activation [4] was 0.946%. The outcome [5] was “inactive”, the outcome [6] was “inactive” and the outcome [7] was “inactive”. The activation [9] was -1.16% and the max response [10] was -9.3%.

In the case of `O=S(O)CO`, the Potency [1] was “inactive”.

For `CCCCCCCCCC(=O)O`, the activity change % (negative = inhibition) [14] was 17.7%, the outcome [2] was “inactive” and the Potency [1] was “inactive”. The Potency [15] was “inactive”, the activation [3] was -0.571% and 9.23% and the activation [4] was -1.38% and -1.03%. The outcome [7] was “inactive” and the max response [10] was 5.25% and -0.468%.

In the case of `C=Cc1ccccc1`, the outcome [2] was “inactive”, the Potency [1] was “inactive” and the activation [3] was -0.864% and -2.45%. The activation [4] was -0.47% and -1.21%, the outcome [7] was “inactive” and the outcome [8] was “inactive”. For the same compound, the activation [9] was 0.041% and 1.82% and the max response [10] was -2.11% and 2.32%.

In the case of `Cn1nnnc1SCC1=C(C(=O)O)N2C(=O)[C@@H](NC(=O)[C@H](OC=O)c3ccccc3)[C@H]2SC1`, the Potency [1] was “inactive”.

With `CCOc1ccc(C[C@H]2NC(=O)CCSSC[C@@H](C(=O)N3CCC[C@H]3C(=O)N[C@@H](CCCN)C(=O)NCC(N)=O)NC(=O)[C@H](CC(N)=O)NC(=O)[C@H]([C@@H](C)O)NC(=O)[C@H]([C@@H](C)CC)NC2=O)cc1` ([Mpa][dY](Et)ITNCP[Orn]G-NH2; disulfide 1-6) the Potency [1] was “inactive”.

With `CCC(=O)O` the Potency [1] was “inactive”.

For `CC(=O)S[C@@H]1CC2=CC(=O)CC[C@]2(C)[C@H]2CC[C@@]3(C)[C@@H](CC[C@@]34CCC(=O)O4)[C@H]12`, the Potency [14] was 28.2 µM (active), the activation [3] was 29.9% and the activation [9] was -3.59%. For the same compound, the max response [10] was -2.36%.

For `CNC[C@@H]1CC[C@@H](N)[C@@H](O[C@H]2[C@H](O)[C@@H](O[C@H]3OC[C@](C)(O)[C@H](NC)[C@H]3O)[C@H](N)C[C@@H]2N)O1`, the Potency [1] was “inactive”.

In the case of `Cc1cc(Nc2ccccc2C(=O)O)ccc1Cl`, the Potency [1] was 16.1 µM (active).

With `c1ccc2c(CCC3CCNCC3)c[nH]c2c1` the Potency [1] was “inactive”.

In the case of `Cc1ccc(/C(=C\CN2CCCC2)c2cccc(/C=C/C(=O)O)n2)cc1`, the Potency [1] was “inactive”.

With `CCCCCCCCCCCCCCCCCC(=O)OCCO` the Potency [1] was “inactive”.

In the case of `NCCCC(=O)O`, the outcome [2] was “inactive”, the Potency [1] was “inactive” and the Potency [11] was “inactive”. For the same compound, the Potency [12] was “inactive”, the outcome [13] was “inactive” and the outcome [16] was “inactive”. For the same compound, the outcome [17] was “inactive”, the outcome [18] was “inactive” and the outcome [19] was “inactive”.

In the case of `CCC(C)C(C(=O)OCC[N+](C)(CC)CC)c1ccccc1` (stereo unspecified), the Potency [1] was “inactive”.

With `O=S(=O)(O)Oc1ccc(C(c2ccc(OS(=O)(=O)O)cc2)c2ccccn2)cc1` the Potency [1] was “inactive”.

With `CCCCC(=O)O` the Potency [1] was “inactive”.

For `CCOc1ccc(N=C(C)Nc2ccc(OCC)cc2)cc1`, the Potency [1] was “inactive”.

With `Cc1c(O)cc2c(c1C)O[C@](C)(CCC[C@H](C)CCC[C@H](C)CCCC(C)C)CC2` the Potency [1] was “inactive”.

For `CS(=O)(=O)OCCCNCCCOS(C)(=O)=O`, the Potency [1] was “inactive”.

For `CCCCCC(O)/C=C/C=O` (stereo unspecified), the Potency [1] was “inactive”.

For `CCCC(CCC)C(N)=O`, the Potency [1] was “inactive”.

In the case of `O=C(OCCO)c1ccccc1O`, the Potency [1] was “inactive”.

For `C[C@H]1C[C@@H]2[C@H]([C@@H](O)C[C@@]3(C)[C@H]2CC[C@]3(O)C(=O)COC(=O)CCC(=O)O)[C@@]2(C)C=CC(=O)C=C12`, the Potency [1] was “inactive”.

In the case of `CN(C)CCOc1ccccc1Cc1ccccc1` (tested in a mixture with another compound), the Potency [1] was “inactive”.
